Consider seven compounds from PubChem BioAssay (Tox21).

Assay [1] can be described thus: Nuclear factor erythroid 2-related factor 2/antioxidant responsive element (Nrf2/ARE) small molecule agonists: qHTS cell viability counter screen in human keratinocytes (AID 1919968; active means well fitted curve in the direction sought with a large enough effect in the repeat runs; an effect the other way counts as inactive or inconclusive; further: nearly all actives have a fitted effect of over 55% in size). The gist of the method:
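Cytotoxicity was multiplexed with the Nrf2/ARE luciferase assay in the same wells. Stably transfected HaCaT keratinocytes were treated with test compounds for 23 h at 37 C. Cell viability was then measured by CellTiter-Fluor fluorescence.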
Background: Quantitative high-throughput screening tests each substance at several concentrations.

Assay [2] is described as follows: Nuclear factor erythroid 2-related factor 2/antioxidant responsive element (Nrf2/ARE) small molecule agonists: luciferase reporter gene qHTS assay in human keratinocytes (AID 1919969; further: nearly all actives have a fitted effect of over 35% in size; further: potency means the concentration at half of the fitted maximal effect). (In general: Reporter assays use an easily measured gene product as a stand-in for the process of interest.)
Assay [3] concerns the target Gonadotropin-releasing hormone receptor (Homo sapiens) (UniProt P30968). Put plainly: Human gonadotropin-releasing hormone receptor (GnRHR) small molecule agonists, calcium flux assay in GnRHR-HEK293 cells (AID 1920063). Further: nearly all actives have a fitted effect of over 35% in size. The essentials: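 Agonist activity was measured as intracellular calcium flux in HEK293 cells engineered to stably express human GnRHR. After dye loading for 1 hour at 37 C, compounds in DMSO were added and fluorescence was followed for 3 minutes.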
Background: Calcium assays in cells follow changes in intracellular calcium, usually with a dye or a luminescent sensor.

Assay [4] has as its target KiSS-1 receptor (Homo sapiens) (UniProt Q969F8). Put plainly: Human kisspeptin (KISS1R) small molecule agonists, calcium flux assay in KISS1R-HEK293 cells (AID 1920064; active means well fitted curve in the direction sought with a large enough effect in the repeat runs; an effect the other way counts as inactive or inconclusive). The gist of the method:
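Agonist activity is monitored as intracellular calcium rise in engineered HEK293 cells carrying human KISS1R. Cells are dye-loaded for 1 h at 37 C before compound addition, and fluorescence is recorded for 3 min.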

A short description of assay [5]: G protein-coupled receptor (GPCR) small molecule agonists, calcium flux assay: HEK293 wild type cell line counter screen (AID 1920065). The essentials:
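Seed cells, incubate 18 h (37 C, 5% CO2); add calcium dye, 1 h at 37 C; pin-transfer compounds, ATP control or DMSO; read fluorescence 480/540 nm each second for 3 min.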

Assay [6] in a line: p53 small molecule agonists, cell-based qHTS assay with human liver microsomes: qHTS cell viability counter screen (AID 1963579). Further: nearly all actives have a fitted effect of over 45% in size. The essentials:
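Viability of p53RE-bla cells is measured as CellTiter-Glo luminescence following a 16 h, 37 C incubation with compound, liver microsomes from human donors and NADPH.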

Assay [7] can be described thus: p53 small molecule agonists, cell-based qHTS assay with rat liver microsomes: qHTS cell viability counter screen (AID 1963580). Further: nearly all actives have a fitted effect of over 45% in size. The gist of the method: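 Luminescent ATP readout (CellTiter-Glo, 30 min at room temperature) reports viability of p53RE-bla HCT-116 cells after 16 h at 37 C with test compounds under metabolic activation by rat liver microsomes and NADPH at 0.5 mg/mL final each.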

Assay [8] in a line: p53 small molecule agonists, cell-based qHTS assay: qHTS cell viability counter screen (AID 1963581). Further: nearly all actives have a fitted effect of over 45% in size. The essentials:
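Viability was counter-screened in parallel with the p53 agonist reporter by measuring intracellular ATP luminescence in the same HCT-116 p53RE-bla wells after 16 h compound treatment at 37 C.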

Assay [9] in a line: p53 small molecule agonists, cell-based qHTS assay (AID 1963582; active means well fitted activation curve with a large enough effect in the signal ratio in the repeat runs, not every such curve was filed as active; the % refers to the signal ratio). The gist of the method: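 Cells carrying a p53-responsive bla reporter are treated with test compounds for 16 h at 37 C; beta-lactamase activity is then detected with LiveBLAzer B/G FRET substrate after 2 h at room temperature.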
Assay [10] deals with 5-hydroxytryptamine receptor 2A (Homo sapiens) (UniProt P28223). In words: 5-hydroxytryptamine receptor 2A (HTR2A) small molecule antagonists, cell-based qHTS assay (AID 1963586). Further: nearly all actives have a fitted effect of over 45% in size. Further: potency means the concentration at half of the fitted maximal effect. The gist of the method: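 CHO cells stably expressing human HTR2A were plated for 18 h at 37 C, then loaded with calcium dye for 1 h. Compounds were preincubated 5 min at room temperature before DOI (4 nM solution) was added. Kinetic fluorescence was read for 3 min.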
Sequence of 5-hydroxytryptamine receptor 2A (Homo sapiens) (P28223 whole entry, looked up): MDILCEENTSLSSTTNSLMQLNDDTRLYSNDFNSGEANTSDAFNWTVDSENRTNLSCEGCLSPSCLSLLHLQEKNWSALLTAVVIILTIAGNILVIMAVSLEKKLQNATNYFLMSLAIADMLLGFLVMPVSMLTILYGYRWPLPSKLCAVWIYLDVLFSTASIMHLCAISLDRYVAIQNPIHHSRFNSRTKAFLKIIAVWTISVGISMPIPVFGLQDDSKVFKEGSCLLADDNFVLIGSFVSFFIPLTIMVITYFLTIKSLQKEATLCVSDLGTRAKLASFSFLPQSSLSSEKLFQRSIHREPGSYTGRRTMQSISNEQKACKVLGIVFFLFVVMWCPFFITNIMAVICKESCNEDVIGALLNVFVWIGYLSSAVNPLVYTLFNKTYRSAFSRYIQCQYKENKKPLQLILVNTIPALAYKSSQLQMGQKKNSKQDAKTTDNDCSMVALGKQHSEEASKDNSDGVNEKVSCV

For assay [11] the target is unchanged. In words: 5-hydroxytryptamine receptor 2A (HTR2A) small molecule agonists, cell-based qHTS assay (AID 1963587). Further: nearly all actives have a fitted effect of over 30% in size. The gist of the method:
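HTR2A-CHO cells, plated 18 h at 37 C/5% CO2, dye-loaded 1 h at 37 C; compounds in DMSO added by pin tool (agonist mode). Intracellular calcium flux read as kinetic fluorescence on FDSS over 2 min at 1 s intervals.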

Assay [12] concerns the target Muscarinic acetylcholine receptor M1 (Homo sapiens) (UniProt P11229). Put plainly: Cholinergic receptor muscarinic 1 (CHRM1) small molecule antagonists, cell-based qHTS assay (AID 1963588). Further: nearly all actives have a fitted effect of over 40% in size. Further: potency means the concentration at half of the fitted maximal effect. The essentials:
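Compounds were tested at 15 concentrations in three independent runs. Dye-loaded CHRM1-CHO cells were exposed 5 min at room temperature before stimulation by acetylcholine added at 50nM. Intracellular calcium was read kinetically on FDSS for 3 min.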

For assay [13] the target is unchanged. In words: Cholinergic receptor muscarinic 1 (CHRM1) small molecule agonists, cell-based qHTS assay (AID 1963589). Further: nearly all actives have a fitted effect of over 35% in size. The essentials: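 Cells were plated and incubated 18 h at 37 C/5% CO2, loaded with calcium dye for 1 h at 37 C, then treated with compounds in DMSO. Fluorescence was recorded kinetically at 1 sec intervals.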
Assay [14] can be described thus: cAMP Responsive Elements (CRE) small molecule agonists, cell-based qHTS assay (AID 1963590). The essentials:
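Cells carrying a CRE-driven beta-lactamase reporter (HEK 293T) are seeded, incubated overnight (18 h), and treated with test compounds for 3 h at 37 C; reporter activity is then detected with a FRET substrate after 2 h at room temperature.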

The nature of assay [15]: cAMP Responsive Elements (CRE) small molecule antagonists, cell-based qHTS assay (AID 1963591; active means well fitted inhibition curve with a large enough effect in the signal ratio in the repeat runs, not every such curve was filed as active; the % refers to the signal ratio). The essentials: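 Cells (CRE-bla HEK 293T, DMEM with 10% dialyzed FBS and 25 mM HEPES) are seeded and incubated 18 h. Compounds are added with NKH477 agonist at 0.25 uM final for 3 h, then FRET substrate for 2 h.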
The target of assay [16] is D(2) dopamine receptor (Homo sapiens) (UniProt P14416). Put plainly: Dopamine D2 receptor (DRD2) small molecule agonists, cell-based qHTS assay (AID 1963594). Further: nearly all actives have a fitted effect of over 35% in size. The gist of the method:
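HEK293 cells stably expressing DRD2 were cultured 24 h at 37 C, then given Ro20-1724 (0.1 mM final) and compounds for 10 min at room temperature. NKH477 (200nM) was then added for 30 min. cAMP was read by HTRF.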

Assay [17] shares this target. In words: Dopamine D2 receptor (DRD2) small molecule antagonists, cell-based qHTS assay (AID 1963595; active means well fitted inhibition curve with a large enough effect in the signal ratio in the repeat runs, with a control signal flat; the % refers to the signal ratio). The gist of the method:
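Cells were plated and grown for 24 h at 37 °C. Ro20-1724 (0.1 mM final) went in first, then compound for 10 min. NKH477 (200 nM) with quinpirole (12 nM) followed for 30 min at RT, then HTRF detection reagents for 1 h.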

In assay [18] the target is Beta-2 adrenergic receptor (Homo sapiens) (UniProt P07550). Put plainly: Adrenergic beta2 receptor (ADRB2) small molecule antagonists, cell-based qHTS assay (AID 1963592). Further: series mostly up to about 92 µM; nearly all actives have a fitted effect of over 50% in size. The gist of the method: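 Assay format: CHO-ADRB2 cells, 18-20hr seeding at 37C/5% CO2, then compound plus 1nM isoproterenol agonist mix for 0.5hr RT. Homogeneous time-resolved fluorescence cAMP detection after 1hr, expressed as 665/615 nm ratio.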
Sequence of Beta-2 adrenergic receptor (Homo sapiens) (P07550 whole entry, looked up): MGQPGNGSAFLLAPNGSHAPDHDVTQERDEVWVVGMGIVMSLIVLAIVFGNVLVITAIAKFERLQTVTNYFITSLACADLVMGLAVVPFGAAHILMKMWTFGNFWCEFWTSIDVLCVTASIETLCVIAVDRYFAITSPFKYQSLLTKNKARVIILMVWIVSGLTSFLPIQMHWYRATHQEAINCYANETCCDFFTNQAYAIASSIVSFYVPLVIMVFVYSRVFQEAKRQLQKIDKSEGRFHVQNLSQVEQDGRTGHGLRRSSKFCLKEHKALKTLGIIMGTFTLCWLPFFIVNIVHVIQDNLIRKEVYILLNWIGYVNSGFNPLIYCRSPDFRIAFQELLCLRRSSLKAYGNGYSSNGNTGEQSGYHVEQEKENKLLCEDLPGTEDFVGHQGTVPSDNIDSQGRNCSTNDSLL

Assay [19] shares this target. In words: Adrenergic beta2 receptor (ADRB2) small molecule agonists, cell-based qHTS assay (AID 1963593).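 Further: CHO cells stably overexpressing human ADRB2.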 The essentials: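 CHO cells stably over-expressing ADRB2 were plated overnight at 37C, then dosed with compounds plus a stimulation mix containing 100uM IBMX and 25uM Ro-20-1724 for 0.5hr at room temperature. cAMP was measured by HTRF competition, 1hr.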

A number with no mark means an inactive call. Inconclusive results are not listed. Active and inactive are the calls of the source. Unless noted, the call rests on the fitted dose curve.

Sequence of KiSS-1 receptor (Homo sapiens) (Q969F8 whole entry, looked up): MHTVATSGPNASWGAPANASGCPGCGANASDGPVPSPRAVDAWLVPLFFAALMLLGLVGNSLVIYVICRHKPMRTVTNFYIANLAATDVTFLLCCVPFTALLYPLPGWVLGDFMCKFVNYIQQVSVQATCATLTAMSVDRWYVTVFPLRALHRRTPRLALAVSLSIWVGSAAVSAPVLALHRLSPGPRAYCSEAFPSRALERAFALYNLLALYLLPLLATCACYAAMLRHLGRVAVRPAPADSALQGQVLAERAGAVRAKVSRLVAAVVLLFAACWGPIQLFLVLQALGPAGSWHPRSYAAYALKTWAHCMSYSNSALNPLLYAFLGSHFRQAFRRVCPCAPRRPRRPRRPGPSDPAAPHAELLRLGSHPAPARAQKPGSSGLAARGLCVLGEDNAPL
Sequence of Muscarinic acetylcholine receptor M1 (Homo sapiens) (P11229 whole entry, looked up): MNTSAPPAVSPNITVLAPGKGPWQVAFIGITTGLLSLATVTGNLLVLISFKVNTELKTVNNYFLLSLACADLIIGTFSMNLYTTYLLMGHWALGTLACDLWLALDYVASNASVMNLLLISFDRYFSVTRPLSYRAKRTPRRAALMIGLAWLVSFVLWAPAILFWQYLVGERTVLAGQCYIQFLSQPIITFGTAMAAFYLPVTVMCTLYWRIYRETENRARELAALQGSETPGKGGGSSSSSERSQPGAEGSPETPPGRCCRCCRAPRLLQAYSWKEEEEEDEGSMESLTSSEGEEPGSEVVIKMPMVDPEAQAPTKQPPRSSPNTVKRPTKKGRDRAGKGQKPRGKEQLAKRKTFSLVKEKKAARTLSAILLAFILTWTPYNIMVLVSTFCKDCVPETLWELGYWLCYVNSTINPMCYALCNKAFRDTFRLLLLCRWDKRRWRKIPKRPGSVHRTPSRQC
Sequence of Gonadotropin-releasing hormone receptor (Homo sapiens) (P30968 whole entry, looked up): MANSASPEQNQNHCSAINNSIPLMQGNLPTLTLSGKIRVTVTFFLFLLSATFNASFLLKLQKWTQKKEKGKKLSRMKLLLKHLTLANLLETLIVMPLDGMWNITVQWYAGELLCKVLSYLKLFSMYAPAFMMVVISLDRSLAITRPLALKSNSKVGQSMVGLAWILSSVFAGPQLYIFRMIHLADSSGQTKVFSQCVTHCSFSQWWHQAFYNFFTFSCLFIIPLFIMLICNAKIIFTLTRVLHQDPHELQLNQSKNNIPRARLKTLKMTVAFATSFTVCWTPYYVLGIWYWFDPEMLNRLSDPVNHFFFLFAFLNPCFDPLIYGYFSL
Sequence of D(2) dopamine receptor (Homo sapiens) (P14416 whole entry, looked up): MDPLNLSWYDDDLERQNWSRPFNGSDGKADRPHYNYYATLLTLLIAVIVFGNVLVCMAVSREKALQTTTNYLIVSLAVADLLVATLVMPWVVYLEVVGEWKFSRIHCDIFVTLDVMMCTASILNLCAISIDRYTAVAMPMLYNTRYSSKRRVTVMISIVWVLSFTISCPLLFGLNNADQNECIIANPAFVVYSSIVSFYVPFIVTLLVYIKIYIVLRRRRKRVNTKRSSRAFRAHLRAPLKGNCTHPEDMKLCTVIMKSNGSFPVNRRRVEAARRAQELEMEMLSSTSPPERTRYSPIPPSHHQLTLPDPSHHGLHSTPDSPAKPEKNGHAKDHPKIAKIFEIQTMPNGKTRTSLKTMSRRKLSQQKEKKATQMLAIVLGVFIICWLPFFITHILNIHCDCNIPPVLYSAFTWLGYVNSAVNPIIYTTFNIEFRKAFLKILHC

In the case of `CCN(C)C(=O)Oc1cccc([C@H](C)N(C)C)c1`, the Potency entry in assay [1], in [2], in [3], in assay [4], in [5] and in assay [6] was “inactive” in each case. Moreover, the Potency entry in assay [7], in [8], in [9], in assay [10], in [11] and in assay [12] was “inactive” throughout. Moreover, the Potency result in [13], in [14], in [15], in assay [16] and in [17] was “inactive” in each case.
On to `C=CCOC(=O)c1ccc(C(=O)OCC=C)c(C(=O)OCC=C)c1`, for which the Potency entry in assay [1], in [2], in assay [3], in assay [4], in assay [5] and in [6] was “inactive” in each case. In addition, the Potency entry in assay [7], in assay [8], in assay [11], in [12], in assay [13] and in [14] was “inactive” throughout. In addition, the Potency result in [15], in assay [18], in [19], in [16] and in assay [17] was “inactive” throughout. Moreover, in assay [10], the Potency is 33.4 µM (active).
In the case of `O=C(O)[C@H](O)c1ccccc1`, the Potency entry in assay [1], in assay [2], in assay [3], in [4], in assay [5] and in assay [6] was “inactive” in each case. In addition, the Potency result in assay [7], in assay [8], in assay [9], in assay [10], in assay [11] and in [12] was “inactive” in each case. Besides, the Potency entry in assay [13], in assay [14], in assay [15], in assay [18], in assay [19] and in [16] was “inactive” in each case. The Potency result in assay [17] is “inactive”.
In the case of `Cc1cc2nc(N)sc2cc1C`, the Potency entry in assay [1], in [2], in assay [3], in assay [4], in assay [5] and in assay [6] was “inactive” in each case. Also, the Potency result in assay [7], in assay [8], in assay [9], in [10], in assay [11] and in assay [12] was “inactive” throughout. Besides, the Potency result in [13], in [14], in assay [19], in [16] and in assay [17] was “inactive” in each case.
Consider `CCNC(=O)NCc1cccc(Cl)c1`, for which the Potency entry in [1], in assay [2], in [3], in [4], in [5] and in assay [6] was “inactive” in each case. Besides, the Potency entry in assay [7], in assay [8], in assay [10], in assay [11], in assay [12] and in assay [13] was “inactive” throughout. For the same compound, the Potency entry in assay [14], in assay [15], in assay [18], in assay [19], in [16] and in assay [17] was “inactive” in each case.
For `NCCCC(N)(C(=O)O)C(F)F` (stereo not given), the Potency result in assay [1], in assay [2], in [3], in [4], in assay [5] and in assay [6] was “inactive” in each case. For the same compound, the Potency result in assay [7], in assay [8], in [10], in assay [11], in assay [13] and in [14] was “inactive” each time. Further, the Potency result in assay [15], in [18], in [19], in [16] and in assay [17] was “inactive” in each case. In addition, in assay [12], the Potency is 0.163 µM (active).
As for `CC(C)c1ccc2cc(C(C)C)ccc2c1`, the Potency entry in [1], in [3], in assay [4], in assay [5], in assay [6] and in assay [7] was “inactive” in each case. Moreover, the Potency result in assay [8], in assay [10], in assay [11], in assay [12], in [13] and in assay [14] was “inactive” each time. For the same compound, the Potency entry in assay [15], in assay [18], in [19], in assay [16] and in [17] was “inactive” in each case. The Potency in assay [2] was 48.6 µM (active).
